Measurements as given in PubChem BioAssay.
Calls of active or inactive are those of the source.

What was measured:
Albumin (Bos taurus) = Albumin (Bos taurus) (UniProt P02769); experiment: compounds binding labelled BSA control protein – biochemical, small-molecule microarray, Alexa647 label, 635/667 nm fluorescence, artefact control for SMM control protein annotation, profiling panel (AID 1118); conditions: BSA-A647 binding, fluorescence 635 nm, higher = more signal;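 further: score merges 667 nm emission intensity and signal-to-noise per printed compound spot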
Chain of Albumin (Bos taurus) (P02769 whole entry, looked up): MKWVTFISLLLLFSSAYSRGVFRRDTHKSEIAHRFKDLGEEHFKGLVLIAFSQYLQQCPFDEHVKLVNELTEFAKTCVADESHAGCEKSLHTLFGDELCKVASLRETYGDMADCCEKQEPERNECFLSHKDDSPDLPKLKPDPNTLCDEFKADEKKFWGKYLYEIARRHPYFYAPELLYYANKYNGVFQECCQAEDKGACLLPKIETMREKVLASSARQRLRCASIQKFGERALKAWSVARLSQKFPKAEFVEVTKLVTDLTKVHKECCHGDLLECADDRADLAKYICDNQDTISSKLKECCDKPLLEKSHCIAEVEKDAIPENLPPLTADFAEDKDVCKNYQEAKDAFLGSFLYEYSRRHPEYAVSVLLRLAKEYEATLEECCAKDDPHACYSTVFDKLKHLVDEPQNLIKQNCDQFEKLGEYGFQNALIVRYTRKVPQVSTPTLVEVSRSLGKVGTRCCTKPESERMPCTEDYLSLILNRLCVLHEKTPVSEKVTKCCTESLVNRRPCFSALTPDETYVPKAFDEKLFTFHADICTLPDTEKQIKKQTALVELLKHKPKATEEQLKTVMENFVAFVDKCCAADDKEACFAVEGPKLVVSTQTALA

[1] = probe aXIP binding to arrayed compounds – biochemical, NeuroSMM set, 635/667 nm fluorescence, primary screen (AID 1119); conditions: small-molecule microarray, higher = more signal, called active from +8 up or from −8 down;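 further: probe is the protein aXip251-270 applied at 1 µg/mL to compound-printed slides; binding of probe to printed compounds measured as 667 nm fluorescence plus signal to noise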
[2] = probe aNOTCH3 binding on compound microarray – biochemical, small-molecule microarray, 635/667 nm fluorescence, primary screen (AID 1120); conditions: higher = more signal;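 further: probe is a biotin-tagged antibody raised against NOTCH3 rather than NOTCH3 protein; score merges spot fluorescence near 667 nm with spot signal to noise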
[3] = probe aNOTCH2 binding on compound microarray – biochemical, small-molecule microarray, 635/667 nm fluorescence, primary screen (AID 1121); conditions: higher = more signal;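 further: score merges feature fluorescence read at 667 nm with its signal to noise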
[4] = target: Carbonic anhydrase 2 (Homo sapiens) (UniProt P00918); experiment: compounds binding carbonic anhydrase 2 – biochemical, small-molecule microarray, Alexa647-labelled CAII, profiling panel (AID 1122); conditions: CAII-A647 binding fluorescence, higher = more signal
[5] = COS7 lysate on small-molecule microarray, probe aHis, 635 nm (AID 1123); conditions: COS7 cell lysate, fluorescence, higher = more signal;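 further: z-score combines 667nm fluorescence intensity with signal-to-noise per printed compound spot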
[6] = probe aLAP1 signal on lysate-treated microarray – cell lysate, small-molecule microarray, COS7 lysate, primary screen (AID 1124); conditions: probe aLAP1, fluorescence, higher = more signal;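 further: lysate comes from COS7 cells expressing LAP1 and is applied at 0.3 µg/mL; score merges spot fluorescence near 667 nm with signal-to-noise over triplicate slides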
Sam68 (KHDRBS1) = experiment: compounds binding KHDRBS1 protein – biochemical, small-molecule microarray, 635 nm fluorescence, primary screen (AID 1125); conditions: higher = more signal;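 further: score merges 667 nm channel intensity with signal to noise over triplicate slides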
[7] = system: Chordin-like protein 2 (CHRDL2); experiment: compounds binding chordin-like 2 – biochemical, small-molecule microarray, 635 nm fluorescence, primary screen (AID 1126); conditions: fluorescence 635 nm, higher = more signal;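 further: printed compound slides probed with Chrdl2 protein at 4 µg/mL for 1 h at 4 C; score merges 667 nm emission intensity with signal to noise over three replicate slides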
[8] = target: Concanavalin-A (Canavalia ensiformis) (UniProt P02866); experiment: compounds binding concanavalin A lectin – biochemical, small-molecule microarray, Alexa647 label, 635 nm, artefact control for SMM control protein annotation, primary screen (AID 1127); conditions: ConA-A647 binding fluorescence, higher = more signal;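 further: z combines 667 nm emission intensity with signal-to-noise across three replicate slides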
Chain of Concanavalin-A (Canavalia ensiformis) (P02866 whole entry, looked up): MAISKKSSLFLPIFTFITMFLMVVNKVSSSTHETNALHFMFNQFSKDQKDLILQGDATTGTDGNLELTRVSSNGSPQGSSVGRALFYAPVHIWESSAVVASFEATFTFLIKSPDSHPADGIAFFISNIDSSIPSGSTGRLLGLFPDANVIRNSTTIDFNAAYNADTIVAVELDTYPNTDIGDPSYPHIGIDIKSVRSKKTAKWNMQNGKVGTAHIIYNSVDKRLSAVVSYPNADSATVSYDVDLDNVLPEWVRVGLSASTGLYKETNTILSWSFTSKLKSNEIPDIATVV

[9] = compounds binding Alexa647 anti-His antibody – biochemical, small-molecule microarray, 635 nm fluorescence, artefact control for SMM control protein annotation, primary screen (AID 1128); conditions: higher = more signal;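 further: score merges feature fluorescence with signal-to-noise for each printed compound spot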
[10] = system: Human papillomavirus type 1a E7 protein (residues 1-88); experiment: HPV1a E7 small-molecule binders, primary screen, biochemical, small-molecule microarray, residues 1-88, 635 nm (AID 1129); conditions: small-molecule microarray binding, fluorescence 635 nm; higher = more signal
[11] = target: Focal adhesion kinase 1 (Homo sapiens) (UniProt Q05397); experiment: PTK2 protein binding on printed compound slides – biochemical, small-molecule microarray, 635/667 nm fluorescence, BSA, DTT, primary screen (AID 1130); conditions: 635 nm fluorescence, higher = more signal;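 further: composite of spot emission at 667 nm and signal to noise over triplicate slides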
Chain of Focal adhesion kinase 1 (Homo sapiens) (Q05397 whole entry, looked up): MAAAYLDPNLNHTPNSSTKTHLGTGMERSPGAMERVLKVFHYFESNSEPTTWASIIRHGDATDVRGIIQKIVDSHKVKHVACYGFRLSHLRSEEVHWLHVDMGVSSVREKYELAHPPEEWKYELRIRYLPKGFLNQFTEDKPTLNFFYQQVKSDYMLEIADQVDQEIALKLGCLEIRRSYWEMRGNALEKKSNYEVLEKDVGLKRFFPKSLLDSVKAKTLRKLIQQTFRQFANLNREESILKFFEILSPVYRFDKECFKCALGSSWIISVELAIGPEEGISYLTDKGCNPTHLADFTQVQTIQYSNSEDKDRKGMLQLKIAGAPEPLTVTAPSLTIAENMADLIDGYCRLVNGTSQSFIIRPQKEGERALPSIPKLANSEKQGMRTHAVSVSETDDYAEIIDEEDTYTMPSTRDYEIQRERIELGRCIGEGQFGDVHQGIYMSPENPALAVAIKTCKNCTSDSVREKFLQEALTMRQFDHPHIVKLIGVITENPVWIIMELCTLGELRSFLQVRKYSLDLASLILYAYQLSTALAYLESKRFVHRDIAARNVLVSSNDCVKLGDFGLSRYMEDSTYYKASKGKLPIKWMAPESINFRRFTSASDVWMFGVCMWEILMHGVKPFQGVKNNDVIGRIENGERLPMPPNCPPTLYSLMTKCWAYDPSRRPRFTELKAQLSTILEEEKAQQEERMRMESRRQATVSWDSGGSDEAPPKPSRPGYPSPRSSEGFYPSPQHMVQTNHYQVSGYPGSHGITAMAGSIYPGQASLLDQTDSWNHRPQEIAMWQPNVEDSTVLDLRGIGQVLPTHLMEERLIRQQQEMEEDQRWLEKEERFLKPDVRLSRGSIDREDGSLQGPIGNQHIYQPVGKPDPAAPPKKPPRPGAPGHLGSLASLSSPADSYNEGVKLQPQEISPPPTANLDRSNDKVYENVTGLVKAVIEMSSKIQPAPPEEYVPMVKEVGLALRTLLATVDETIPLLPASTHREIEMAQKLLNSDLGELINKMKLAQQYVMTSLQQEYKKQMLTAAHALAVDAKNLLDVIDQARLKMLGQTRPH

[12] = system: Fibrinogen (Alexa647-labelled); experiment: Alexa647-fibrinogen binding to printed small molecules – biochemical, small-molecule microarray, 635/667 nm fluorescence, artefact control for SMM control-protein annotation, profiling panel (AID 1131); conditions: fibrinogen-A647 binding fluorescence, higher = more signal;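 further: z-score merges 667 nm fluorescence with per-spot signal-to-noise over triplicate slides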
[13] = target: Follistatin (Homo sapiens) (UniProt P19883); experiment: FST protein binding to printed compounds – biochemical, small-molecule microarray, 635/667 nm fluorescence, primary screen (AID 1132); conditions: 635 nm fluorescence, higher = more signal
Chain of Follistatin (Homo sapiens) (P19883 whole entry, looked up): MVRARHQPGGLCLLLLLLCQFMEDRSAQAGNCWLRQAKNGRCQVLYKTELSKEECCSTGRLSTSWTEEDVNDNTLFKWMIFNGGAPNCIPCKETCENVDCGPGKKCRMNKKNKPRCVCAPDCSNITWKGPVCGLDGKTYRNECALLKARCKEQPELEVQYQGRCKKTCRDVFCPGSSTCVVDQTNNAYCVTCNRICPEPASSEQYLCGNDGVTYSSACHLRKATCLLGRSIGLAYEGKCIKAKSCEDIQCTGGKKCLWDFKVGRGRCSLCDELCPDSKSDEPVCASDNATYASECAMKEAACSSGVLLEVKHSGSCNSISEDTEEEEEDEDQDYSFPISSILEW

[14] = target: Fibroblast growth factor 2 (Homo sapiens) (UniProt P09038); experiment: basic fibroblast growth factor binding to printed compounds – biochemical, small-molecule microarray, 635/667 nm fluorescence, primary screen (AID 1133); conditions: FGF2, fluorescence 635/667, higher = more signal
Chain of Fibroblast growth factor 2 (Homo sapiens) (P09038 whole entry, looked up): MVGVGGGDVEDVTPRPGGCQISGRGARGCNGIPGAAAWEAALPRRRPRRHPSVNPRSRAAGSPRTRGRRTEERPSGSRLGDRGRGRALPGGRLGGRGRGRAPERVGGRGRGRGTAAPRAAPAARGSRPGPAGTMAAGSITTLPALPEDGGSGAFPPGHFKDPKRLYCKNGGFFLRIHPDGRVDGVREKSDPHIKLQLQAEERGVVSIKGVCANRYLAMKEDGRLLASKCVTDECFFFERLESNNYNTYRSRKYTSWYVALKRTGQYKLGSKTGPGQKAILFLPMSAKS

[15] = JC-1 mitochondrial potential readout, lung cancer cells – cell-based, A549, JC-1 fluorescence, basal, 24 h, 100 nL, profiling panel (AID 1138); conditions: higher = more signal;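 further: A549 lung adenocarcinoma cells under basal conditions with no added stimulus; test concentration not given here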
Lefty1 = Lefty1 protein binding to printed compounds – biochemical, small-molecule microarray, 635/667 nm fluorescence, primary screen (AID 1139); conditions: fluorescence 635/667, higher = more signal
[16] = system: wheat germ agglutinin (Triticum aestivum), Alexa647-labelled; experiment: Alexa647-WGA lectin binding to printed small molecules – biochemical, small-molecule microarray, 635/667 nm fluorescence, artefact control for SMM control-protein annotation, profiling panel (AID 1140); conditions: WGA-A647 binding, 635 nm fluorescence, higher = more signal;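 further: score merges 667 nm feature emission with signal to noise over triplicate slides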
[17] = target: Luciferin 4-monooxygenase (Photinus pyralis) (UniProt P08659); experiment: inhibition of purified Photinus pyralis luciferase – biochemical, luminescence, purified enzyme, 2006 set, primary screen (AID 1141); conditions: purified firefly luciferase, SteadyGlo luminescence, 30 min; higher = more signal, called active from +8 up or from −8 down;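 further: cell-free assay with purified firefly luciferase at 100 ng per well in PBS; test concentration not given here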
Chain of Luciferin 4-monooxygenase (Photinus pyralis) (P08659 whole entry, looked up): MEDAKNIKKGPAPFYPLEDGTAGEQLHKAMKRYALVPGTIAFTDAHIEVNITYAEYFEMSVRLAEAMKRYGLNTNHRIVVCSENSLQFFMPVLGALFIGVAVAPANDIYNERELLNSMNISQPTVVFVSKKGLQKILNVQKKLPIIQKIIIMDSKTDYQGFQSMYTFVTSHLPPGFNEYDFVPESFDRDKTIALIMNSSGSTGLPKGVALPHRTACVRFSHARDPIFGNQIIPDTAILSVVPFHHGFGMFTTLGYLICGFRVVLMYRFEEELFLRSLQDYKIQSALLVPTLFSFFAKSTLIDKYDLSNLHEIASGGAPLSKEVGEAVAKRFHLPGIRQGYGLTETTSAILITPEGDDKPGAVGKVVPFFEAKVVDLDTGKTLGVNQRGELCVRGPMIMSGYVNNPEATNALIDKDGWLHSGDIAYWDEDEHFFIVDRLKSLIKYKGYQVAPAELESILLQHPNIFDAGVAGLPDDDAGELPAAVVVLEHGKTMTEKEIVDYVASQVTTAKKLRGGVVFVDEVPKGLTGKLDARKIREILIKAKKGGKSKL

SMILES	composite z-score (Albumin (Bos taurus))	composite Z-score [1]	composite z-score [2]	composite z-score [3]	composite z-score [4]	composite z-score [5]	composite z-score [6]	composite z-score (Sam68 (KHDRBS1))	composite z-score [7]	composite z-score [8]	composite z-score [9]	composite z-score [10]	composite z-score [11]	composite z-score [12]	composite z-score [13]	composite z-score [14]	z-score [15]	composite z-score (Lefty1)	composite z-score [16]	z-score [17]
CC(C)CNC(=O)[C@@]1(C)c2ccccc2C(=O)N(Cc2ccc(OC(F)(F)F)cc2)[C@H]1c1ccc(CO)cc1	-0.2	0.416 (inactive)	-0.241	-0.0094	0.706	1.17	0.559	-0.718	-1.3	-1.74	0.206	0.325	-0.0752	-0.0439	-0.27	0.192	0.209	-1.43	-0.0416	-1.22 (inactive)
C[C@@H]1CC[C@H]2C(=O)N3CCC[C@H]3C(=O)N2[C@H]1c1ccc(Br)cc1	-0.295	0.734 (inactive)	-0.261	-0.174	-0.213	0.233	0.123	-0.0235	0.536	-0.377	0.136	-0.366	0.335	0.0658	0.162	0.36	1.68	0.724	-0.169	-1.02 (inactive)
COC(=O)C1=C(C)N(Cc2ccccc2)c2c(C(=O)OC)c(C(=O)OC)c(C(=O)OC)c(=O)n2[C@@H]1c1ccccc1	0.8	0.242 (inactive)	0.116	-0.0158	0.0478	0.247	0.763	0.383	-0.0328	0.641	-0.0074	0.436	0.39	0.437	0.321	0.528	0.813	0.27	0.292	-1.01 (inactive)
Cc1ccc(N2C(=O)c3ccccc3[C@@H](C(=O)NCC(F)(F)F)[C@@H]2c2ccc(CO)cc2)nc1	-0.0791	0.352 (inactive)	-0.185	-0.0674	0.844	-0.786	-0.415	-1.85	-2.4	-1.9	-1.37	-2.06	-0.589	-1.4	-2.06	-0.59	-0.913	-3.17	-0.925	-0.642 (inactive)
CCOC(=O)C[C@H]1[C@H](OC(=O)Cc2ccc3c(c2)OCO3)[C@@H](NC(=O)CC(C)C)c2cc(OCCCO)ccc2N1C(=O)c1ccccc1	0.842	0.312 (inactive)	-0.0682	0.0972	0.186	0.41	-0.0777	0.562	0.133	-1.14	-0.314	0.157	0.344	0.165	0.45	0.503	1.91	0.492	0.0122	-1.26 (inactive)
CC(=O)NCCCC[C@@H]1NC(=O)[C@H]2C[C@@H](C(=O)NCCCCCCN(C)C)[C@@H](c3cccc(OCCO)c3)N2C1=O	-1.13	3.25 (inactive)	0.259	0.075	0.694	1.73	1.09	1.32	1.43	1.16	2.66	1.2	1.15	0.478	1.37	1.33	-0.153	1.57	0.797	-0.805 (inactive)
[N-]=[N+]=NCc1ccccc1C[C@]1(C(=O)N2CCCCC2)N=C(c2ccc(OCCCO)cc2)O[C@H]1c1ccccc1CN=[N+]=[N-]	0.899	0.375 (inactive)	0.268	-0.0817	0.441	2.56	0.796	1.29	-0.914	1.04	0.538	1.21	0.652	0.947	1.04	-0.369	-0.0989	0.453	0.59	-1.02 (inactive)
C=CC[C@]1(C(=O)O)N=C(c2ccc(OCCCO)cc2)O[C@H]1c1ccccc1N=[N+]=[N-]	0.548	0.0407 (inactive)	0.0807	-0.159	0.668	1.45	1.24	0.0203	-0.37	0.642	0.258	-0.171	0.0806	-0.17	-0.0493	-0.124	1.28	-1.09	0.0828	-12.3 (active)
Cc1ccc(N2C(=O)c3ccccc3[C@@H](C(=O)NCc3ccccc3)[C@@H]2c2ccc(CO)cc2)nc1	-1.29	-0.816 (inactive)	-0.0328	-0.0272	0.451	3.91	-0.0641	-0.931	0.465	-1.28	-0.841	-1.26	-0.289	-1.15	1.33	0.0049	1.35	-0.114	-1.19	-0.635 (inactive)
CC(C)=C1C(=O)C(c2ccccc2)=C2CN3C(=O)N(CCc4ccccc4)C(=O)[C@]3(Cc3ccccc3)[C@H]21	0.0673	0.548 (inactive)	-0.0209	0.224	0.204	0.572	-0.14	-1.59	-2.04	-1.18	1.39	-0.992	0.521	-0.358	-1.04	-0.77	1.45	-0.961	-0.112	0.451 (inactive)
CO[C@H]1COC(=O)[C@H](C)NC(=O)CC=C[C@@H](C)[C@H](NS(=O)(=O)c2ccc(C)cc2)COC(=O)[C@@H](OCc2ccccc2)C=C[C@@H]1C	0.228	0.0585 (inactive)	-0.0932	-0.154	-0.367	-0.959	-0.659	0.133	1.03	-0.333	-1.04	-0.515	0.269	-0.394	0.641	0.574	1.87	1.02	-0.609	-0.893 (inactive)
